# Compound activity (PubChem BioAssay)
# This is a sample that favours compounds with a hit; in the whole collection about 2.9% have one here.
# IDH1 R132H inh – blocks human mutant IDH1 R132H enzyme; O75874; 0.093% of 390,000 active; IDH1-R132H enzyme, NADPH consumption, diaphorase/resazurin fluorescence; Potency, µM (doses to about 76.6 µM), for inactives: at the top dose activity change, negative = inhibition, actives largely listed as inhibitors; also: potency is read from the fitted curve at half-maximal effect; % is scaled to controls: 0 for no effect and ±100 for the full control effect; nearly all actives have a fitted effect of over 65% in size
#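 IDH1-R132H (0.5 ug/mL dispensed) in pH 7.5 Tris buffer was preincubated 30 min with compound, then given a substrate mix of 0.016 mM NADPH and 2 mM alpha-KG for 80 min at room temperature; remaining NADPH was read by diaphorase/resazurin fluorescence.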
# B2AR arrestin – recruits beta-arrestin to the human beta2-adrenergic receptor | 0.02% of 330,000 active | Potency, µM (doses to about 46.1 µM), for the others: top-dose activation, most hits filed as activators | beta-arrestin recruitment to beta2AR, cell-based reporter | AID 492947;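 also: potency is read from the fitted curve at half-maximal effect; 0% = DMSO controls and full agonism = EC100 isoproterenol or metaproterenol; nearly all actives have a fitted effect of over 65% in size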
# Target sequence (P07550 whole entry, looked up): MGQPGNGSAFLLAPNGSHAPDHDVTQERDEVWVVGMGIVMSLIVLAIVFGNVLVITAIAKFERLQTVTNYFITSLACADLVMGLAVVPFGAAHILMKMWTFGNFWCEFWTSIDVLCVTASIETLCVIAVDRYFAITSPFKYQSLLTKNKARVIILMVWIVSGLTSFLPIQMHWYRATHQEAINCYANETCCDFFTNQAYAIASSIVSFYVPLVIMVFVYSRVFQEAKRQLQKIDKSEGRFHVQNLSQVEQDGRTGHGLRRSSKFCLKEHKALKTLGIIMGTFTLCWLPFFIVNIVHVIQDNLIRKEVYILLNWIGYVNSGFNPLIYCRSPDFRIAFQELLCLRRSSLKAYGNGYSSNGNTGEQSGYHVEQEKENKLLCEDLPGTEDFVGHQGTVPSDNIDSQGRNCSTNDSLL
# a7 integrin act – activates integrin-mediated alleviation for muscular dystrophy; alpha7betagal myoblasts, beta-gal FDG fluorescence, 48 h; Potency, µM (doses to about 38.3 µM), inactives show at the top dose activation, most hits filed as activators; 0.064% of 350,000 active; AID 624291;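 also: potency is read from the fitted curve at half-maximal effect; 100% = response of the positive control SU9516; nearly all actives have a fitted effect of over 60% in size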
#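 Alpha7betagal+/- myoblasts (passage 13) were plated 16-24 hr, then exposed to compounds (1:260 dilution of DMSO stock) for 48 hours at 37C. After MPER lysis, β-galactosidase reporter activity was read as FDG fluorescence (ex 480/em 540) after 30 minutes.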
# D3 ag – agonists of human D3 dopamine receptor. P35462. D3R DiscoveRx beta-arrestin cells, luminescence, 90 min. max activation, %. 0.58% of 410,000 active. AID 652048; in the data active = max activation above about 30%; also: 0% is about no effect
#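 Cells at 1500/well, incubated overnight, then treated with pinned compounds (dopamine as control) for 90 min at 37 degrees C. DiscoveRx reagent added for 30 - 60 minutes at room temperature; luminescence read.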
# DRD3 antagonist – antagonists of human D3 dopamine receptor. P35462. D3R cells, DiscoveRx beta-arrestin luminescence, antagonist mode; hits give low values. max response, negative = inhibition, %. 2.5% of 360,000 active. AID 652054; in the data active = max response below about -50%; inconclusive = no clear call, values can overlap the other calls; also: % is scaled to controls: 0 for no effect and ±100 for the full control effect
#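 Cells expressing the human receptor were seeded at 1500 cells/well, incubated overnight at 37 degrees C in 5% CO2, then exposed to library compounds with dopamine controls for 90 minutes at 37 degrees C before luminescent detection.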
# Starred values were filed as active, the others as inactive; ? = inconclusive; · = not tested or not shown; + = active, no number. Unless noted, calls follow the shape of the dose curve; as a rule, active = well fitted curve in the direction sought with a large enough effect; inconclusive = small, poorly fitted or top-dose-only effect, or another doubt; inactive = no such curve, though single readings can be large; an effect the other way counts as inactive or inconclusive.
SMILES,IDH1 R132H inh,B2AR arrestin,a7 integrin act,D3 ag,DRD3 antagonist
CN(C(=O)CSc1nnc(-c2ccccc2F)o1)C1CCCCC1,33%,·,·,5,·
CCc1cc(C(=O)NNC(=O)CCN2CCN(c3ccccc3)CC2)sc1C,-2%,0%,0%,6,-63*
COc1ccc(C2CC(=O)c3cnc(NC(=O)c4ccccc4)nc3C2)cc1OC (configuration not stated),18%,0%,28%,-1,0
COc1ccc(C(CCN2CCCC(C)C2)c2c(OC)cc(OC)c3c(-c4ccccc4)cc(=O)oc23)cc1 (configuration not stated),11%,-1%,-42%,-56,-53*
CCc1ccc(S(=O)(=O)NCc2ccc(C(=O)NCCN(Cc3ccccc3)C(C)C)cc2)cc1,·,·,·,-16,-91*
Cc1ccc(NC(=O)CN2CCN(c3ccccc3F)CC2)cc1F,16%,·,·,-14,·
OCC1(Cc2ccc(F)cc2)CCCN(Cc2ccc(F)cc2Cl)C1 (configuration not stated),-2%,0%,-14%,-11,-61*
COc1ccc(/C=C/CN2CCC(Oc3ccc(C(=O)N4CCCCC4)cc3)CC2)cc1,4%,-1%,-48%,-13,-21
CCOc1ccccc1NC(=O)c1nc(S(=O)(=O)Cc2cccc(C)c2)ncc1Cl,-15%,0%,-35%,-23,-96*
COCCn1c(SCC(=O)c2ccc(F)cc2)nnc1C(C)C,1%,14%,-11%,1,4
Cc1ccc(C(=O)Oc2cc(C)n(C)c(=O)c2)cc1,4%,4%,-14%,35*,91
Cc1n[nH]c2ccc(Br)cc2c1=O,6%,·,-4%,2,24
COc1ccc(C2C(C#N)=C(N)N(N(C)C)C3=C2C(=O)CC(C)(C)C3)cc1 (configuration not stated),0%,-1%,1%,2,0
Cc1c(NC(=O)c2ccc(-c3cccc([N+](=O)[O-])c3)o2)cccc1-c1nc2cc(Cl)ccc2o1,-3%,·,·,2,·
O=C(C[n+]1ccccc1)N/N=C/c1cc(Br)ccc1F,1%,0%,-4%,-14,?
CC(C)(C)c1nn(-c2ccccc2)c2[nH]c(=O)c(C=O)cc12,8%,0%,-6%,-34,-101*
COc1ccc(C(CNC(=O)c2ccc(-c3ccccc3Cl)o2)N2CCCC2)cc1 (configuration not stated),3%,·,-59%,-2,-121*
O=C(CC1NCCc2ccccc21)Nc1ccc(Cl)cc1 (configuration not stated),1%,0%,-61%,-13,-87*
COc1ccccc1C(=O)Nc1c(C(=O)Nc2ccccc2F)oc2ccccc12,3%,·,·,-4,·
Cc1cc(Nc2ccc(F)cc2)n2c(nc3ccccc32)c1C#N,-4%,·,·,10,·
Cc1ccc(C)c(-n2nnc(C(=O)Nc3ccc(Br)cc3)c2C)c1,-7%,·,·,3,·
CC(=O)c1c(C)[nH]c(C(=O)Nc2ccc(N3CCCCCC3)cc2)c1C,10%,·,22%,0,11
CCOc1c2ccc(C(=O)N[C@H](C)C3CCCCC3)cc2nn1CC,-10%,-1%,-11%,-9,-82*
CN=c1scc(-c2ccccc2F)n1/N=C/c1ccc(O)c(O)c1O,4%,0%,-50%,107*,11
COc1ccc([C@H]2CC(=O)C=C(c3cccc(C(C)C)c3)C2)cc1,5%,0%,-13%,-56,-61*
SMILES,IDH1 R132H inh,B2AR arrestin,a7 integrin act,D3 ag,DRD3 antagonist
Cc1ccc(C)c(N2CCN(CCCNC(=O)Cn3cccc3C(=O)c3ccccc3C)CC2)c1,0%,0%,-70%,-8,-57*
CC(=O)N1/C(=C/c2ccc(N(C)C)cc2)C(=O)c2ccccc21,14%,0%,-50%,-12,-51*
Cc1ccccc1Cn1c(=O)n(CCC(=O)NCc2ccc3c(c2)OCO3)c(=O)c2ccccc21,0%,0%,14%,1,-2
COc1ccccc1CCNC(=O)C1CCN(c2nnc(C)c3c(C)n(-c4ccc(C)cc4)nc23)CC1,7%,0%,-10%,17,-70*
COc1ccc(OC)c(NC(=O)COCc2cc(-c3ccc(F)cc3)on2)c1,-4%,·,·,5,·
O=C(NNc1ncc(C(F)(F)F)cc1Cl)c1c(Cl)cccc1Cl,19%,7%,-9%,-9,-70*
Cc1ccc(C(=O)Nc2nnc([C@H]3C[C@H](O)[C@@H](CO)O3)s2)cc1,·,·,·,-15,-77*
COc1ccc(C(NC(=O)C2CCN(Cc3ccc(Oc4ccccc4)cc3)CC2)c2ccccc2C)cn1 (configuration not stated),·,·,·,-15,-79*
CCOC(=O)C(NC(=O)Nc1ccc(F)cc1)(OCC)C(F)(F)F (configuration not stated),7%,-1%,18%,-7,-53*
COC(=O)C1(C(=O)OC)C[C@H](/C=C/c2ccccc2)N(Cc2ccccc2OC)[C@@H]1c1ccccc1,·,·,·,-1,-5
CCn1c(=O)c([N+](=O)[O-])c(Cl)c2ccccc21,4%,11%,-62%,-23,-115*
Cc1ccc(NS(=O)(=O)c2c(C)[nH]c(C)c2C(=O)N2CCCC2)cc1,-1%,-1%,9%,-4,-20
Cc1coc2c(C)c3oc(=O)c(CC(=O)NCc4ccccc4)c(C)c3cc12,7%,·,·,-5,·
COc1ccc([N+](=O)[O-])c(S(=O)(=O)c2ccccc2)n1,1%,0%,-52%,-45,-76*
O=c1[nH]c(=O)n([C@H]2CCCO2)cc1F,·,·,·,-6,·
O=C1C=C(c2ccc(F)cc2OCc2ccccc2)C[C@@H](c2ccc(F)cc2)C1,12%,0%,15%,42*,-15
C=CCNCC#CCOc1ccc(OC)cc1,2%,0%,-61%,-5,-62*
COc1ccc(C2C(C#N)=C(N)N(c3sc4c(c3C#N)CCCC4)C3=C2C(=O)CC(C)(C)C3)cc1 (configuration not stated),-10%,0%,4%,-1,-8
COc1ccc(CNC(=O)Cc2c(C)c3c(cc(C)c4c(C)c(C)oc43)oc2=O)cc1,2%,·,·,-12,·
CC(/C=N/Nc1nnc(C)c(=O)[nH]1)=C\c1ccccc1,4%,0%,-20%,-5,-23
